Assay outcomes (PubChem BioAssay)
Sampled rows, rich in hits. Any-hit rate of the full collection: about 17%.
ATXN2 expr inh – ATXN2 expression inhibition. HEK-293 ATXN2-luciferase reporter, luminescence, 24 h. Potency, µM (series often up to 57 µM), for inactives: at the top dose activity change, negative = inhibition, hits mostly inhibitors. 360,000 tested, 0.72% active. AID 1745845; also: % is scaled to controls: 0 for no effect and ±100 for the full control effect; nearly all actives have a fitted effect of over 55% in size
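qHTS (up to 57 uM final) was run with 24 h compound exposure of reporter cells at 37 °C. Each well was multiplexed: SteadyGlo luminescence measured ATXN2-luciferase expression after a fluorogenic Gly-Phe-AFC viability readout (25 uM final).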
DT40 TDP1 CPT – growth inhibition of DT40 Tdp1-/-;hTDP1 cells with camptothecin (screen for TDP1 inhibitors). AID 686979. chicken DT40 Tdp1-/-;hTDP1 cells + 20 nM CPT, ATP luminescence, 48 h. Potency, µM (highest dose often 46.2 µM), inactives show at the top dose activity change, negative = growth inhibition, most hits filed as inhibitors. 420,000 tested, 12% active; also: % is scaled to controls: 0 for no effect and ±100 for the full control effect; nearly all actives have a fitted effect of over 55% in size
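Chicken DT40 Tdp1-/- cells stably complemented with human TDP1 were seeded at 400 cells/well in medium containing 20 nM camptothecin, exposed to pin-transferred compounds, and grown at 37 °C for at least 48 hr. Viability was read as ATP luminescence.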
DT40 TDP1 no CPT – qHTS for Inhibitors of human tyrosyl-DNA phosphodiesterase 1 (TDP1): qHTS in cells in absence of CPT; 420,000 tested, 15% active; AID 686978, 2013; DT40 Tdp1-/- hTDP1 cells, no CPT, ATP luminescence, 48 h; Potency, µM (highest dose often 46.2 µM), for inactives: at the top dose activity change, negative = growth inhibition, hits mostly inhibitors; also: % is scaled to controls: 0 for no effect and ±100 for the full control effect; nearly all actives have a fitted effect of over 55% in size
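Readout: luminescence from CellTiter-Glo after 30 min in the dark at RT. Cells: DT40 Tdp1-/- with stable hTDP1, 400/well. Exposure: compounds alone, ≥48 hr, 37 °C.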
TGFb SMAD3 inh – TGF-b pathway inhibition | 410,000 tested, 1.2% active | Potency, µM (doses to about 46.1 µM), for inactives: at the highest dose activity, negative = inhibition, usual class: inhibitors | HepG2 CAGA-GFP TGF-b/SMAD3 reporter, GFP fluorescence, 18 h; TGF-beta stimulated, 500 pg/mL final; also: % is scaled to controls: 0 for no effect and ±100 for the full control effect; nearly all actives have a fitted effect of over 65% in size
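Per well, imaged GFP fluorescence of HEPG2 CAGA-GFP cells gives the signal; cells get compound, then TGF-beta (500 pg/mL final), 18 h at 37 degrees C; %Activity versus -TGF-beta and +DMSO controls.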
ATXN viability – cell viability loss in ATXN counter-screen; 400,000 tested, 0.49% active; S2 cells (HEK-293 line with an ATXN2-luciferase reporter) viability, CellTiter-Fluor protease fluorescence, 24 h; Potency, µM (doses to about 56.7 µM), actives largely listed as cytotoxic; also: nearly all actives have a fitted effect of over 40% in size
HepG2 tox – HepG2 cytotoxicity, counter-screen for TGF-b inhibitors | AID 588856 | Potency, µM (series often up to 46.1 µM), for the others: at the top dose activity change, negative = cytotoxicity, actives largely listed as cytotoxic | 410,000 tested, 0.76% active | HepG2 CAGA-GFP viability, ATP luminescence, 18 h
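CellTiter-Glo luminescence gave cytotoxicity after 18 hours at 37 degrees C. The cells were HepG2 CAGA-GFP in 1% FBS DMEM, stimulated with 500 pg/mL TGF-beta after compound addition. %Activity was normalised to no-cell wells (complete cell-killing) and DMSO (no toxicity), and curves were fitted and classified.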
* hit, by the source's call; i = inactive; ? = inconclusive; nt = no result given; ! = not active in a repeat; [ ] = remark or other dose. Calls follow the shape of the dose curve; as a rule, active = well fitted curve in the direction sought with a large enough effect; inconclusive = small, poorly fitted or top-dose-only effect, or another doubt; inactive = no such curve, though single readings can be large; an effect the other way counts as inactive or inconclusive. Potency is read from the fitted curve at half-maximal effect.

SMILES | ATXN2 expr inh | DT40 TDP1 CPT | DT40 TDP1 no CPT | TGFb SMAD3 inh | ATXN viability | HepG2 tox
CCCOc1ccc(C(=O)NNC(=S)NC(=O)c2cc(-c3ccc(Cl)cc3)nc3ccccc23)cc1 | -7% | 23µM* | 12µM* | -13% | ? | -31%
CCCCn1c(-c2cccs2)nc2nc3ccccc3nc21 | 26% | ? | 23µM* | 87% | i | 0%
CCOc1ccccc1N1CCN(C(=O)c2cccc(-c3ccc(O)cc3)c2)CC1 | -32% | 16µM* | ? | ? | ? | -22%
Cc1cccc(C)c1-n1nnnc1C(c1ccnc2ccccc12)N1CCN(CC(=O)NC(C)C)CC1 (stereo unspecified) | 10% | -13% | -27% | nt | i | nt
O=C(COc1ccc(-c2ccccc2)cc1)N1CCN(S(=O)(=O)Cc2ccccc2)CC1 | -21% | 23µM* | 15µM* | ? | i | -17%
COc1cc(C(=O)OCC(=O)N2CCN(S(=O)(=O)c3ccc(C)cc3C)CC2)c([N+](=O)[O-])cc1OC | 1% | ? | 21µM* | -22% | i | -4%
Cc1ccc(S(=O)(=O)Nc2cccc(C(=O)NC3CCN(Cc4ccccc4)CC3)c2)cc1F | -25% | ? | 16µM* | 7% | i | -38%
Cc1ccc2c(CN3CCC(C(N)=O)CC3)cc(=O)oc2c1C | 2% | 15% | -30% | 0% | i | 0%
Clc1ccc(CCNc2ncnc3c2nnn3Cc2ccccc2)cc1 | -20% | -22% | ? | -8% | i | -5%
CCOc1cccc2sc(N3CCN(C(=O)c4ccco4)CC3)nc12 | nt | 15µM* | 16µM* | -1% | nt | -9%
Cc1ccc(-c2nc(C#N)c(N3CCC(C)CC3)o2)cc1 | 23% | ? | ? | -10% | i | -15%
CN(C)C(CNC(=O)CSc1nc2ccccc2c(=O)n1Cc1ccco1)c1ccccc1 (stereo unspecified) | -9% | 0% | -15% | -10% | i | -22%
Cc1ccc(NC(=O)NCc2c(-n3cccc3)sc3c2CCCC3)c(Cl)c1 | -17% | ? | 23µM* | 2% | i | 10%
Cc1nc(NS(=O)(=O)c2ccc(N)cc2)nc(C)c1Br | nt | -1% | -25% | nt | nt | nt
COc1ccc(Cc2nnc(SCC(=O)N3CCCCC3)o2)cc1 | nt | 5% | 23µM* | 5% | i | -8%
CCOP(=O)(OCC)C(NC(=O)c1cccs1)c1ccccc1 (stereo unspecified) | 0% | 5% | 5% | -5% | i | 8%
CC(C(=O)NC1CCCc2ccccc21)N1CCN(Cc2ccc3c(c2)OCO3)CC1 (stereo unspecified) | -13% | ? | ? | 0% | i | -33%
CN=C1S/C(=C\c2ccc(N3CCOCC3)c(F)c2)C(=O)N1C | 8% | ? | 15µM* | 13% | i | -15%
C1CN(c2nc(N3CCOCC3)nc(N3CCOCC3)n2)CCO1 | -6% | -14% | 32% | 0% | i | -3%
CCOC(=O)N1CCN(CC(=O)Nc2nccs2)CC1 | nt | 0% | 0% | -3% | i | -2%
Cc1cc(C)n(C(C)n2nc(C)cc2C)n1 | 2% | 6% | -9% | -5% | i | 6%
C[C@@H]1CN([C@H](C)CO)S(=O)(=O)c2ccc(-c3ccc(C#N)cc3)cc2O[C@H]1CN(C)C(=O)Nc1cc(F)ccc1F | 16µM* | 6.5µM* | 2.3µM* | -2% | ? | -11%
COCCCNC(NC(=O)c1ccc(Cl)cc1)C(Cl)(Cl)Cl (stereo unspecified) | -20% | ? | 16µM* | 1% | i | -34%
CCc1ccc(NC(=O)CSc2nc3ccccc3nc2Cc2ccc(C)cc2)cc1 | 9% | ? | 16µM* | -2% | i | 7%
CCc1c(-c2n[nH]c(=S)n2Cc2ccccc2)csc1C | 12% | 5.8µM* | 4.6µM* | -3% | i | -4%
SMILES | ATXN2 expr inh | DT40 TDP1 CPT | DT40 TDP1 no CPT | TGFb SMAD3 inh | ATXN viability | HepG2 tox
CCOC(=O)c1c(C)oc2ccc(N(C(C)=O)S(=O)(=O)c3c(C)cc(C)cc3C)cc12 | -5% | nt | nt | 7% | i | -10%
COc1ccc(-n2c(SCc3nc(-c4ccc(C)cc4)no3)nnc2-c2ccncc2)cc1 | -17% | -19% | -40% | ? | ? | -39%
Cc1nc2c(c(C)c1CCC(=O)Nc1cccc(C(F)(F)F)c1)c(=O)n(C)c(=O)n2C | -14% | ? | 16µM* | ? | i | -4%
COc1cccc(CNS(=O)(=O)c2ccc3c(c2)CC(C)N3C(=O)C2CC2)c1 (stereo unspecified) | -19% | 21µM* | 10µM* | ? | i | -12%
O=C(NC1CC1)C1=C[C@@H](c2c[nH]c3ccccc23)C[C@@H](OCc2ccc(CO)cc2)O1 | 2% | ? | -5% | ? | i | -9%
COc1ccc(CCNC(=O)CCCn2c(=O)c3ccccc3n(Cc3cccc(Cl)c3)c2=O)cc1OC | ? | ? | ? | 11µM* | nt | -37%
Cc1nc(-c2ccccc2)sc1C(=O)Nc1ccc(S(N)(=O)=O)cc1 | -22% | -25% | 13µM* | -17% | i | -20%
CCC1Sc2ccc(S(=O)(=O)CCC(=O)NCc3ccco3)cc2NC1=O (stereo unspecified) | nt | ? | ? | ? | i | -17%
O=C(CSc1cc(Cl)ccc1Cl)NC1CCCc2ccccc21 (stereo unspecified) | nt | ? | ? | -26% | nt | -13%
COc1ccc(Nc2nc(-c3ccccc3O)nc3ccccc23)cc1 | -25% | ? | 18µM* | ? | i | -51%
COc1cc2c(C(=O)N3CCN(c4ccccc4)CC3)c(C)oc2cc1Br | ? | ? | 18µM* | -18% | i | -83%
CCOc1ccc(-n2ccn3c(CC(C)CC(=O)O)nnc3c2=O)cc1 (stereo unspecified) | 3% | -1% | 8% | 3% | i | 7%
CCN(CC)CCNC1=NCCn2c1cc1cc(OC)ccc12 | ? | 21µM* | ? | 3% | i | -54%
COc1cc(OC)cc(C(=O)NNC(=O)CCC(=O)c2cc(C)sc2C)c1 | 9% | -8% | -17% | -12% | i | 5%
CC1/C=C/C=C/C=C/C=C/C=C/C=C/C=C/C(OC2OC(C)C(O)C(N)C2O)CC2O[C@@](O)(CC(O)CC(O)C(O)CCC(O)CC(O)CC(=O)OC(C)[C@H](C)C1O)CC(O)C2C(=O)O (stereo partly specified) | nt | -1% | 0% | nt | nt | nt
